Laboratory results from PubChem BioAssay.
The source made the active and inactive calls.

Experiments:
[1] = binders of probe aFSTL3 on microarray, primary screen, stem cell growth factor project, biochemical, small-molecule microarray, fluorescence 635/667 (AID 1064); conditions: higher = more signal;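 also: measures binding of the biotinylated anti-FSTL3 antibody to printed compounds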
[2] = binders from COS7 lysate, DM2A8 probe, primary screen, torsin A project, cell lysate, small-molecule microarray, fluorescence 635/667 (AID 1065); conditions: higher = more signal, COS7 lysate expressing mutant human TOR1A
[3] = binders of probe aFGF2 on microarray, primary screen, stem cell growth factor project, biochemical, small-molecule microarray, fluorescence 635/667 (AID 1067); conditions: higher = more signal;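 also: measures binding of biotinylated aFGF2 protein to printed compounds on slides; z-score merges feature fluorescence and signal-to-noise across triplicate slides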
[4] = binders of probe aFGF10 on microarray, primary screen, stem cell growth factor project, biochemical, small-molecule microarray, fluorescence 635/667 (AID 1071); conditions: higher = more signal;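 also: score merges 667 nm spot intensity and signal to noise from triplicate slides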
[5] = molecular target: Neurogenic locus notch homolog protein 2 (Homo sapiens) (UniProt Q04721); experiment: Notch2 binders on small-molecule microarrays, primary screen, biochemical, small-molecule microarray, 635 nm fluorescence, stem cell growth factors (AID 1073); conditions: Notch2 binding, higher = more signal
[6] = molecular target: Pro-neuregulin-1, membrane-bound isoform (Homo sapiens) (UniProt Q02297); experiment: NRG1 binders on small-molecule microarrays, primary screen, psychiatric disease protein project, biochemical, small-molecule microarray, fluorescence 635/667 (AID 1075); conditions: NRG1 binding, 635 nm fluorescence, higher = more signal;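 also: score combines 667 nm spot fluorescence with signal to noise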
[7] = system: Neuregulin-1 EGF-like domain; experiment: binders of neuregulin-1 EGF-like domain, primary screen, biochemical, small-molecule microarray, 635 nm fluorescence (AID 1081); conditions: small-molecule microarray binding, higher = more signal;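 also: binding of the protein to compounds printed on small-molecule microarray slides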
[8] = FRG1 promoter luciferase signal modulators, primary screen, FRG1 inhibition for FSHD, cell-based, C2C12 myotubes, firefly/Renilla luciferase, luminescence (AID 1084); conditions: higher = more signal, called active from +8 up or from −8 down
[9] = binders of probe aFST on microarray, primary screen, stem cell growth factor project, biochemical, small-molecule microarray, fluorescence 635/667 (AID 1086); conditions: higher = more signal;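 also: score merges 667 nm fluorescence with signal-to-noise of each printed compound spot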
[10] = binders of probe aHhip on microarray, primary screen, stem cell growth factor project, biochemical, small-molecule microarray, fluorescence 635/667 (AID 1087); conditions: higher = more signal;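 also: score merges spot fluorescence at 667nm with spot signal to noise ratio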
[11] = system: PRMT1 (protein arginine N-methyltransferase 1); experiment: PRMT1 binders on small-molecule microarrays, primary screen, biochemical, small-molecule microarray, 635 nm fluorescence (AID 1088); conditions: small-molecule microarray binding, higher = more signal;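 also: binding of Prmt1 protein to compounds spotted on small-molecule microarray slides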
[12] = yeast growth modulation, basal conditions, primary screen, YJM789 clinical isolate, OD600, 24 h (AID 1089);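 also: growth of clinical yeast isolate S. cerevisiae YJM 789 seeded 1000 cells per well; test concentration not given here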; conditions: S. cerevisiae YJM789 growth, higher = more signal, called active from +8 up or from −8 down
[13] = fission yeast growth modulation, primary screen, strain 972, OD600, 24 h, no modulator (AID 1090);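 also: basal condition with compound alone and no growth modifier present; test concentration not given here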; conditions: S. pombe 972 growth, higher = more signal, called active from +8 up or from −8 down
[14] = S. cerevisiae growth modulation with rapamycin, primary screen, strain BY4716, OD600, 96 h (AID 1091); conditions: higher = more signal, called active from +8 up or from −8 down; also: test concentration not given here
[15] = molecular target: Torsin-1A-interacting protein 2 (Homo sapiens) (UniProt Q8NFQ8); experiment: LULL1 binders on small-molecule microarray, primary screen, cell lysate, human LULL1 lysate, 635/667 nm fluorescence (AID 1092); conditions: hLULL1 lysate binding, 635 nm fluorescence, higher = more signal;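 also: probe is lysate of COS7 cells overexpressing human LULL1; score merges per-feature 667 nm fluorescence with signal-to-noise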
[16] = E. coli growth modulation, two-sided OD650, primary screen, E. coli filamentation project, strain DRC41, 24 h (AID 1093); conditions: OD650, 24 h, higher = more signal, called active from +8 up or from −8 down;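 also: MC1000 strain lacking acrAB efflux and sulA so SOS filamentation is blocked; test concentration not given here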
[17] = small-molecule microarray binders of probe aLefty2, primary screen, biochemical, biotinylated probe, 635/667 nm fluorescence (AID 1094); conditions: higher = more signal;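 also: score merges spot fluorescence near 667 nm with spot signal-to-noise ratio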
[18] = system: Noggin (protein binding on small-molecule microarray); experiment: Noggin binders on small-molecule microarray, primary screen, biochemical, 635/667 nm fluorescence (AID 1095); conditions: 635 nm fluorescence, higher = more signal;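 also: score merges 667 nm feature fluorescence with signal to noise over triplicate slides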
[19] = molecular target: Neurogenic locus notch homolog protein 3 (Homo sapiens) (UniProt Q9UM47); experiment: NOTCH3 binders on small-molecule microarray, primary screen, biochemical, 635/667 nm fluorescence (AID 1096); conditions: NOTCH3 binding, 635 nm fluorescence, higher = more signal
[20] = small-molecule microarray binders of probe aEGFR, primary screen, biochemical, biotinylated probe, 635/667 nm fluorescence (AID 1097); conditions: higher = more signal;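 also: probe is a biotinylated anti-EGFR antibody binding compounds printed on slides; score combines fluorescence near 667 nm and signal to noise of each spot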

Sequence of Torsin-1A-interacting protein 2 (Homo sapiens) (Q8NFQ8 whole entry, looked up): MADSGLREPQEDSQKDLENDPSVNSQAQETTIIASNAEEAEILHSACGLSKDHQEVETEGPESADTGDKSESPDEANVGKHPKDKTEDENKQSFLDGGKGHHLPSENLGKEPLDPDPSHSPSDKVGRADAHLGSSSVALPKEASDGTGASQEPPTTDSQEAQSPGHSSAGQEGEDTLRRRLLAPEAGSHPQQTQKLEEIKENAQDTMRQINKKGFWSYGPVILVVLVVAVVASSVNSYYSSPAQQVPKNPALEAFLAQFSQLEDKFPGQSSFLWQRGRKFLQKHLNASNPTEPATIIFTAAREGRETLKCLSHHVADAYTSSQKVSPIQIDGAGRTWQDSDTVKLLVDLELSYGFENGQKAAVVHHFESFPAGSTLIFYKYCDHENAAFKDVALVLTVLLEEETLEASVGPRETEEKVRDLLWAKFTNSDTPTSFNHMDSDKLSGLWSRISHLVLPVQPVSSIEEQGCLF
Sequence of Neurogenic locus notch homolog protein 2 (Homo sapiens) (Q04721 whole entry, looked up, canonical isoform): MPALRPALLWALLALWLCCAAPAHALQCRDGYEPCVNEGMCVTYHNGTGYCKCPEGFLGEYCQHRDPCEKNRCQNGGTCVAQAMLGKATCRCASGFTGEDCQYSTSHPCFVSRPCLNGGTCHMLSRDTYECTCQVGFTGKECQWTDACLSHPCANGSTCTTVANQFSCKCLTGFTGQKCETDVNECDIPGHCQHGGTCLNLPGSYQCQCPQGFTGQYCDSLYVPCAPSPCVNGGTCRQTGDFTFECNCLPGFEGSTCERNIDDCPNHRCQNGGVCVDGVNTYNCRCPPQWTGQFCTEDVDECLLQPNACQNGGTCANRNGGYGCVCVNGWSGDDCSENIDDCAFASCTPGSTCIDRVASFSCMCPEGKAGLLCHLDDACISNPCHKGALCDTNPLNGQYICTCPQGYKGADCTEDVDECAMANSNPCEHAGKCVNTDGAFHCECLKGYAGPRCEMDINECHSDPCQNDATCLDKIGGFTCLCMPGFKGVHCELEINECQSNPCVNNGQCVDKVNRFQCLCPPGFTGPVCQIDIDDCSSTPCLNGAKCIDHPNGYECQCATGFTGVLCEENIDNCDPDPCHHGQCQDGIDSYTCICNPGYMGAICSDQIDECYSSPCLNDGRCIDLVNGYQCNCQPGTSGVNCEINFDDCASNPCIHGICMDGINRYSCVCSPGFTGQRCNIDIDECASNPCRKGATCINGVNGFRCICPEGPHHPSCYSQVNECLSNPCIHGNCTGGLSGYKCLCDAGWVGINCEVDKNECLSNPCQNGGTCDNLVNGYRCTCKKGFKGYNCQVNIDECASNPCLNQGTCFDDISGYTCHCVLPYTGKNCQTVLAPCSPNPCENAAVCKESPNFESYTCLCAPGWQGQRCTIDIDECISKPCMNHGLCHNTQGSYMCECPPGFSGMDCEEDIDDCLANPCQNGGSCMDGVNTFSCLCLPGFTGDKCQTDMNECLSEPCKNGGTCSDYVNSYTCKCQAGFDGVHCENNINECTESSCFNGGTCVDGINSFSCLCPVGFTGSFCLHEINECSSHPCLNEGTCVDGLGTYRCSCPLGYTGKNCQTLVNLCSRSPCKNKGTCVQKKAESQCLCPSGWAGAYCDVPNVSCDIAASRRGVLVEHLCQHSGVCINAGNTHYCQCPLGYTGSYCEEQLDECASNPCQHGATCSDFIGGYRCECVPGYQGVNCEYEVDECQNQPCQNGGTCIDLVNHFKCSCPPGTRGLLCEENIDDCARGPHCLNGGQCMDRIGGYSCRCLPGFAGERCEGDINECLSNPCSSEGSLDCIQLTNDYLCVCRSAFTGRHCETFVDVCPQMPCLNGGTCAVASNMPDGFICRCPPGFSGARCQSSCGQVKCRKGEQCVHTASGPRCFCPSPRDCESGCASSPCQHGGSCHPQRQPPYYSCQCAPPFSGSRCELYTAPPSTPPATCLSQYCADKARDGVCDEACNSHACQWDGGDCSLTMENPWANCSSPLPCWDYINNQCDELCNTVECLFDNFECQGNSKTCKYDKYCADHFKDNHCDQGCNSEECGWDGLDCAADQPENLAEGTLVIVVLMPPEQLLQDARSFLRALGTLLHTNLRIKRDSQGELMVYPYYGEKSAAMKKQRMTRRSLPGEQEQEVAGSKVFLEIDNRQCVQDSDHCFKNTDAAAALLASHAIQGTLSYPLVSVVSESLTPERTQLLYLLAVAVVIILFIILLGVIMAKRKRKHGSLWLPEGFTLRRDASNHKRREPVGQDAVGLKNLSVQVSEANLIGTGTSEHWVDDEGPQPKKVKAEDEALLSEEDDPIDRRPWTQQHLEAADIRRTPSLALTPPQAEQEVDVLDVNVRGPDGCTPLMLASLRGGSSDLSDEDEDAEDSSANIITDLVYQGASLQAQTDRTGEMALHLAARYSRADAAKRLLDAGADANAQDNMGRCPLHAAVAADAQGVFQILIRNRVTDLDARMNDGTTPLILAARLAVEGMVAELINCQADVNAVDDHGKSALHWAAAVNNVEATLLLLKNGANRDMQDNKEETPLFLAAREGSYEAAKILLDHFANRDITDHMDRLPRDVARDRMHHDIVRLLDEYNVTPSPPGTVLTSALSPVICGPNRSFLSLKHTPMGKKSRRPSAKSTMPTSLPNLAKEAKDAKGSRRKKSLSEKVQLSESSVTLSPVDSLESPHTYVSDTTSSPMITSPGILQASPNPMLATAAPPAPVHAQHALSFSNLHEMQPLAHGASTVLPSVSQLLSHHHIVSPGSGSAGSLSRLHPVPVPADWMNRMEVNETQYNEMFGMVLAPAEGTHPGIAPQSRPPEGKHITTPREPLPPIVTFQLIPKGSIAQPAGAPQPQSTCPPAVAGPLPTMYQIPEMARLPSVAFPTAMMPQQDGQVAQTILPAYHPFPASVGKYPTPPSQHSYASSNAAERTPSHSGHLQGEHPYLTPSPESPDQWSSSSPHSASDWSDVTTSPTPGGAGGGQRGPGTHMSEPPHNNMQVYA
Sequence of Pro-neuregulin-1, membrane-bound isoform (Homo sapiens) (Q02297 whole entry, looked up, the tested form may be a part, canonical isoform): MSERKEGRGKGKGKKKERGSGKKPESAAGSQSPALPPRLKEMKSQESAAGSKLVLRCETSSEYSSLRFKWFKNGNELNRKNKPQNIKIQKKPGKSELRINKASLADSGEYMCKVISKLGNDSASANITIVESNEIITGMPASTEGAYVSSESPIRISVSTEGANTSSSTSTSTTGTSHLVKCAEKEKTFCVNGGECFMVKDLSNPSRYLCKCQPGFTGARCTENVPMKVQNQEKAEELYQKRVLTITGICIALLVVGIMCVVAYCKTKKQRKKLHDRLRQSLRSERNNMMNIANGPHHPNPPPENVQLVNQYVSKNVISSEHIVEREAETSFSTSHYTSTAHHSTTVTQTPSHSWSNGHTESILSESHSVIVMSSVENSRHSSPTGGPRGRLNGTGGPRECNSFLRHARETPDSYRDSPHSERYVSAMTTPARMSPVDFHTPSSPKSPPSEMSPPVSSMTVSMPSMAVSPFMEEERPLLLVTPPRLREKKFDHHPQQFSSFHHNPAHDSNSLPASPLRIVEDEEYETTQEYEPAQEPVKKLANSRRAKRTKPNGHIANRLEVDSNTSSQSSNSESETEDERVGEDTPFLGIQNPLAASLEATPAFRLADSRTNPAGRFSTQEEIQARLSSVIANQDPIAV

Structure (SMILES): CCOC(=O)C[C@H]1[C@H](OC(=O)Cc2ccc3c(c2)OCO3)[C@@H](NC(=O)c2ccc3ccccc3c2)c2cc(OCCCO)ccc2N1C(=O)c1ccc2ccccc2n1
- composite z-score [1]: -0.123
- composite z-score [2]: 0.243
- composite z-score [3]: -0.161
- composite z-score [4]: 0.319
- composite z-score [5]: 0.429
- composite z-score [6]: 0.799
- composite z-score [7]: 0.8
- z-score [8]: -3.68 (inactive)
- composite z-score [9]: 0.233
- composite z-score [10]: -0.132
- composite z-score [11]: 0.144
- z-score [12]: -3.45 (inactive)
- z-score [13]: -3.3 (inactive)
- z-score [14]: -2.38 (inactive)
- composite z-score [15]: 1.44
- z-score [16]: 0.135 (inactive)
- composite z-score [17]: -0.0865
- composite z-score [18]: 0.235
- composite z-score [19]: 0.808
- composite z-score [20]: 0.0343

Structure (SMILES): COCCCNC(=O)[C@@]1(Cc2ccccc2CN=[N+]=[N-])COC(c2ccc(OCCCO)cc2)=N1
- composite z-score [1]: 1.14
- composite z-score [2]: 1.3
- composite z-score [3]: 0.302
- composite z-score [4]: 1.07
- composite z-score [5]: 1.28
- composite z-score [6]: 1.84
- composite z-score [7]: 1.28
- z-score [8]: -2.53 (inactive)
- composite z-score [9]: 0.934
- composite z-score [10]: -0.277
- composite z-score [11]: 1.54
- z-score [12]: 1.14 (inactive)
- z-score [13]: -2.56 (inactive)
- z-score [14]: 0.0898 (inactive)
- composite z-score [15]: 3.17
- z-score [16]: 2.36 (inactive)
- composite z-score [17]: 0.374
- composite z-score [18]: -0.434
- composite z-score [19]: 0.964
- composite z-score [20]: 0.294

Structure (SMILES): CCOC(=O)C[C@H]1[C@H](OC(=O)c2ccc(-c3ccccc3)cc2)[C@@H](NC(=O)C2CCCCC2)c2cc(OCCCO)ccc2N1C(=O)c1ccc2ccccc2n1
- composite z-score [1]: 0.0371
- composite z-score [2]: 0.3
- composite z-score [3]: -0.0788
- composite z-score [4]: 0.361
- composite z-score [5]: 0.689
- composite z-score [6]: 0.738
- composite z-score [7]: 0.741
- z-score [8]: -0.429 (inactive)
- composite z-score [9]: 0.483
- composite z-score [10]: -0.226
- composite z-score [11]: 1.12
- z-score [12]: -0.778 (inactive)
- z-score [13]: -1.55 (inactive)
- z-score [14]: -0.327 (inactive)
- composite z-score [15]: 1.72
- z-score [16]: 2.33 (inactive)
- composite z-score [17]: 0.0366
- composite z-score [18]: 0.0692
- composite z-score [19]: 1.1
- composite z-score [20]: -0.0631

Structure (SMILES): C=C(/C(=C/C[C@H](OC(=O)c1ccncc1)c1cccc(OCCO)c1)c1cc(C(=O)OC)ccc1OC)C(C)C
- composite z-score [1]: -0.0743
- composite z-score [2]: 1.66
- composite z-score [3]: -0.113
- composite z-score [4]: 0.382
- composite z-score [5]: 0.191
- composite z-score [6]: -0.389
- composite z-score [7]: 0.73
- z-score [8]: -1.23 (inactive)
- composite z-score [9]: -0.179
- composite z-score [10]: -0.0631
- composite z-score [11]: 1.26
- z-score [12]: 0.195 (inactive)
- z-score [13]: -0.382 (inactive)
- z-score [14]: 0.947 (inactive)
- composite z-score [15]: 1.23
- z-score [16]: 1.22 (inactive)
- composite z-score [17]: -0.192
- composite z-score [18]: 0.126
- composite z-score [19]: 0.436
- composite z-score [20]: -0.112

Structure (SMILES): CCCNC(=O)[C@@H]1c2ccccc2C(=O)N(Cc2cc(C(F)(F)F)cc(C(F)(F)F)c2)[C@H]1c1ccc(CO)cc1
- composite z-score [1]: 0.684
- composite z-score [2]: -0.27
- composite z-score [3]: 0.0064
- composite z-score [4]: 0.0859
- composite z-score [5]: 0.394
- composite z-score [6]: 0.519
- composite z-score [7]: 1.2
- z-score [8]: -0.0626 (inactive)
- composite z-score [9]: 0.361
- composite z-score [10]: 0.0895
- composite z-score [11]: 1.09
- z-score [12]: 0.73 (inactive)
- z-score [13]: -1.69 (inactive)
- z-score [14]: -0.262 (inactive)
- composite z-score [15]: 1.34
- z-score [16]: 0.315 (inactive)
- composite z-score [17]: 0.0758
- composite z-score [18]: 0.261
- composite z-score [19]: 0.523
- composite z-score [20]: -0.0255

Structure (SMILES): Cc1ccc(S[C@]2(C(=O)NCC(C)C)CC(=O)N(C(C)C)[C@@H]2c2ccc(CO)cc2)cc1
- composite z-score [1]: -1.02
- composite z-score [2]: -0.691
- composite z-score [3]: -0.083
- composite z-score [4]: -0.293
- composite z-score [5]: -0.625
- composite z-score [6]: -0.517
- composite z-score [7]: -0.0249
- z-score [8]: -0.781 (inactive)
- composite z-score [9]: 0.272
- composite z-score [10]: 0.271
- composite z-score [11]: 0.493
- z-score [12]: 0.588 (inactive)
- z-score [13]: -2.12 (inactive)
- z-score [14]: -0.942 (inactive)
- composite z-score [15]: -0.219
- z-score [16]: 0.538 (inactive)
- composite z-score [17]: -0.0193
- composite z-score [18]: -0.197
- composite z-score [19]: -0.534
- composite z-score [20]: -0.175

Structure (SMILES): CC(C)C(CO)N1C(=O)[C@@H]2C3C(=O)OCCC/C=C\[C@H]3OC23C=CCN(C(C)C)C(=O)[C@@H]13 (stereo not given in full)
- composite z-score [1]: 0.303
- composite z-score [2]: 0.716
- composite z-score [3]: -0.116
- composite z-score [4]: -0.836
- composite z-score [5]: -1.43
- composite z-score [6]: 2.17
- composite z-score [7]: 0.784
- z-score [8]: 0.366 (inactive)
- composite z-score [9]: -0.381
- composite z-score [10]: -0.0994
- composite z-score [11]: 0.613
- z-score [12]: -1.1 (inactive)
- z-score [13]: -1.55 (inactive)
- z-score [14]: -1.1 (inactive)
- composite z-score [15]: 2.65
- z-score [16]: 2.41 (inactive)
- composite z-score [17]: 0.727
- composite z-score [18]: -0.868
- composite z-score [19]: -0.134
- composite z-score [20]: -0.188

Structure (SMILES): NC(=O)NCC#Cc1ccc2c(c1)[C@]1(C(=O)N2)[C@H](c2ccc(OCCO)cc2)N2[C@H](c3ccccc3)[C@H](c3ccccc3)OC(=O)[C@H]2[C@@H]1C(=O)Nc1nc2ccccc2s1
- composite z-score [1]: 1.02
- composite z-score [2]: -0.528
- composite z-score [3]: -0.0953
- composite z-score [4]: 0.0777
- composite z-score [5]: -0.442
- composite z-score [6]: -0.214
- composite z-score [7]: -0.748
- z-score [8]: 2.5 (inactive)
- composite z-score [9]: 0.668
- composite z-score [10]: -0.132
- composite z-score [11]: -0.136
- z-score [12]: 2.55 (inactive)
- z-score [13]: 0.766 (inactive)
- z-score [14]: 4.18 (inactive)
- composite z-score [15]: 0.759
- z-score [16]: 2.26 (inactive)
- composite z-score [17]: 0.289
- composite z-score [18]: -0.17
- composite z-score [19]: -0.0446
- composite z-score [20]: -0.0946

Structure (SMILES): O=C(NO)[C@]1(Cc2ccccc2)N=C(c2ccc(OCCCO)cc2)O[C@@H]1c1ccccc1
- composite z-score [1]: 0.464
- composite z-score [2]: 1.2
- composite z-score [3]: -0.246
- composite z-score [4]: -0.134
- composite z-score [5]: -0.66
- composite z-score [6]: 0.545
- composite z-score [7]: -0.921
- z-score [8]: -1.62 (inactive)
- composite z-score [9]: 0.14
- composite z-score [10]: -0.0645
- composite z-score [11]: -0.269
- z-score [12]: -4.96 (inactive)
- z-score [13]: -3.08 (inactive)
- z-score [14]: -1.94 (inactive)
- composite z-score [15]: -0.231
- z-score [16]: 3.42 (inactive)
- composite z-score [17]: 0.0204
- composite z-score [18]: -0.0613
- composite z-score [19]: -1.1
- composite z-score [20]: -0.174
